Measurements: PubChem BioAssay AID1159580 (chemical genetic matrix, 2015)
In all, about 5,500 compounds went through this assay and about 2,000 (36%) were called active. About 18% were inconclusive and are not listed. Cut-off read from the data, not from the text of the source: active = normalized growth mostly below about 0.91 (no sharp cut-off); inconclusive = no clear call, values can overlap the other calls; inactive = mostly above about 0.92. Some of the results follow.

Experiment: chemical genetic growth profiling, strain panel (AID 1159580);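 note: tested at 20 µM; growth read once vehicle control cultures reached saturation at 30 °C; 1 = growth at the plate median or of vehicle wells; lower values mean less growth of the strain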
Details: growth OD

Measured: normalized growth

CC1(C)S[C@@H]2[C@H](NC(=O)COc3ccccc3)C(=O)N2[C@H]1C(=O)O
inactive: S. cerevisiae deletion strains, locus YJR075W, strain HOC1, hits give low values 1 | S. cerevisiae deletion strains, locus YKL009W, strain mrt4, hits give low values 1.03 | S. cerevisiae deletion strains, locus YKL068W, hits give low values 1.02 | S. cerevisiae deletion strains, locus YKL085W, strain MDH1 (second series), hits give low values 1.01 | S. cerevisiae deletion strains, locus YKL085W, strain MDH1, hits give low values 1.01 | S. cerevisiae deletion strains, locus YKL160W, strain elf1, hits give low values 0.977 | S. cerevisiae deletion strains, locus YKL190W, strain CNB1, hits give low values 0.992 | S. cerevisiae deletion strains, locus YKR001C, strain vps1, hits give low values 1.03 | S. cerevisiae deletion strains, locus YKR026C, strain gcn3, hits give low values 0.983 | S. cerevisiae deletion strains, locus YKR091W, strain srl3, hits give low values 0.991 | S. cerevisiae deletion strains, locus YLL001W, strain dnm1, hits give low values 0.935 | S. cerevisiae deletion strains, locus YLL026W, hits give low values 0.983 | S. cerevisiae deletion strains, locus YLL041C, strain sdh2, hits give low values 0.999 | S. cerevisiae deletion strains, locus YLR027C, strain aat2, hits give low values 0.973 | S. cerevisiae deletion strains, locus YLR039C, strain RIC1, hits give low values 1.04 | S. cerevisiae deletion strains, locus YLR058C, strain SHM2, hits give low values 1 | S. cerevisiae deletion strains, locus YLR102C, strain apc9, hits give low values 1.02 | S. cerevisiae deletion strains, locus YLR113W, strain HOG1, hits give low values 0.994 | S. cerevisiae deletion strains, locus YLR221C, strain rsa3, hits give low values 1.01 | S. cerevisiae deletion strains, locus YLR258W, strain gsy2, hits give low values 0.999 | S. cerevisiae deletion strains, locus YLR262C, strain YPT6 (second series), hits give low values 0.968 | S. cerevisiae deletion strains, locus YLR262C, strain YPT6, hits give low values 1.04 | S. cerevisiae deletion strains, locus YLR268W, strain sec22, hits give low values 1.03 | S. cerevisiae deletion strains, locus YLR320W, strain mms22, hits give low values 0.99 | S. cerevisiae deletion strains, locus YLR330W, strain CHS5, hits give low values 1 | S. cerevisiae deletion strains, locus YLR342W, strain FKS1 (second series), hits give low values 0.976 | S. cerevisiae deletion strains, locus YLR342W, strain FKS1, hits give low values 0.975 | S. cerevisiae deletion strains, locus YLR357W, strain rsc2, hits give low values 0.992 | S. cerevisiae deletion strains, locus YLR370C, strain arc18, hits give low values 1 | S. cerevisiae deletion strains, locus YLR371W, strain rom2, hits give low values 1.02 | S. cerevisiae deletion strains, locus YLR384C, strain iki3, hits give low values 0.98 | S. cerevisiae deletion strains, locus YLR418C, strain cdc73, hits give low values 1.06 | S. cerevisiae deletion strains, locus YML016C, strain PPZ1, hits give low values 1.01 | S. cerevisiae deletion strains, locus YML032C, strain rad52, hits give low values 1.04 | S. cerevisiae deletion strains, locus YML120C, strain ndi1, hits give low values 0.995 | S. cerevisiae deletion strains, locus YML124C, strain tub3, hits give low values 1.03 | S. cerevisiae deletion strains, locus YMR058W, strain fet3, hits give low values 0.988 | S. cerevisiae deletion strains, locus YMR078C, strain ctf18, hits give low values 1.02 | S. cerevisiae deletion strains, locus YMR125W, strain sto1, hits give low values 1.01 | S. cerevisiae deletion strains, locus YMR129W, hits give low values 0.998 | S. cerevisiae deletion strains, locus YMR205C, strain PFK2, hits give low values 0.994 | S. cerevisiae deletion strains, locus YMR223W, strain ubp8, hits give low values 1.02 | S. cerevisiae deletion strains, locus YMR231W, strain pep5, hits give low values 1.01 | S. cerevisiae deletion strains, locus YMR263W, strain SAP30, hits give low values 1 | S. cerevisiae deletion strains, locus YMR307W, strain GAS1, hits give low values 0.989 | S. cerevisiae deletion strains, locus YNL067W, strain RPL9B, hits give low values 1.01 | S. cerevisiae deletion strains, locus YNL071W, strain lat1, hits give low values 1 | S. cerevisiae deletion strains, locus YNL128W, strain TEP1, hits give low values 1.01 | S. cerevisiae deletion strains, locus YNL153C, strain GIM3, hits give low values 1 | S. cerevisiae deletion strains, locus YNL183C, strain NPR1, hits give low values 0.937 | S. cerevisiae deletion strains, locus YNL209W, strain ssb2, hits give low values 1 | S. cerevisiae deletion strains, locus YNL233W, strain BNI4, hits give low values 1.01 | S. cerevisiae deletion strains, locus YNL248C, strain rpa49, hits give low values 1.03 | S. cerevisiae deletion strains, locus YNL250W, strain rad50, hits give low values 1.03 | S. cerevisiae deletion strains, locus YNL271C, strain bni1, hits give low values 1.02 | S. cerevisiae deletion strains, locus YNL298W, strain CLA4, hits give low values 1.04 | S. cerevisiae deletion strains, locus YNL307C, strain MCK1, hits give low values 1.03 | S. cerevisiae deletion strains, locus YNL322C, strain KRE1 (second series), hits give low values 0.997 | S. cerevisiae deletion strains, locus YNL322C, strain KRE1, hits give low values 1 | S. cerevisiae deletion strains, locus YNR049C, strain mso1, hits give low values 0.994 | S. cerevisiae deletion strains, locus YNR052C, strain pop2, hits give low values 1.01 | S. cerevisiae deletion strains, locus YOL006C, strain TOP1, hits give low values 1.05 | S. cerevisiae deletion strains, locus YOL012C, strain htz1 1.38 | S. cerevisiae deletion strains, locus YOL147C, strain pex11, hits give low values 1.02 | S. cerevisiae deletion strains, locus YOR001W, strain rrp6, hits give low values 0.983 | S. cerevisiae deletion strains, locus YOR061W, strain CKA2, hits give low values 1.02 | S. cerevisiae deletion strains, locus YOR069W, strain VPS5, hits give low values 1 | S. cerevisiae deletion strains, locus YOR070C, strain gyp1, hits give low values 1 | S. cerevisiae deletion strains, locus YOR080W, strain dia2, hits give low values 0.986 | S. cerevisiae deletion strains, locus YOR083W, strain WHI5, hits give low values 0.954 | S. cerevisiae deletion strains, locus YOR106W, strain vam3, hits give low values 0.963 | S. cerevisiae deletion strains, locus YOR136W, strain idh2, hits give low values 1.03 | S. cerevisiae deletion strains, locus YOR144C, strain elg1, hits give low values 1.02 | S. cerevisiae deletion strains, locus YOR184W, strain ser1, hits give low values 1.04 | S. cerevisiae deletion strains, locus YOR231W, strain MKK1, hits give low values 1.02 | S. cerevisiae deletion strains, locus YOR265W, strain rbl2, hits give low values 1 | S. cerevisiae deletion strains, locus YOR270C, strain vph1, hits give low values 1.01 | S. cerevisiae deletion strains, locus YOR290C, strain snf2, hits give low values 1.01 | S. cerevisiae deletion strains, locus YOR316C, strain cot1, hits give low values 1.02 | S. cerevisiae deletion strains, locus YPL051W, strain arl3, hits give low values 0.982 | S. cerevisiae deletion strains, locus YPL055C, strain LGE1, hits give low values 1.01 | S. cerevisiae deletion strains, locus YPL078C, strain atp4, hits give low values 0.955 | S. cerevisiae deletion strains, locus YPL106C, strain sse1, hits give low values 0.998 | S. cerevisiae deletion strains, locus YPL240C, strain hsp82, hits give low values 1 | S. cerevisiae deletion strains, locus YPL241C, strain CIN2, hits give low values 1 | S. cerevisiae deletion strains, locus YPL256C, strain CLN2, hits give low values 0.968 | S. cerevisiae deletion strains, locus YPR119W, strain clb2, hits give low values 1.02 | S. cerevisiae deletion strains, locus YPR141C, strain kar3, hits give low values 1.03 | S. cerevisiae deletion strains, locus YPR163C, strain tif3, hits give low values 1.04 | S. cerevisiae deletion strains, locus YPR167C, strain met16, hits give low values 1.02 | S. cerevisiae deletion strains, strain wtn01, hits give low values 1.02 | S. cerevisiae strains, strain wild type, hits give low values 1.01
